Measurements taken from PubChem BioAssay (NCATS).
Inconclusive results are not listed. Activity calls are given as the source filed them. Calls follow the shape of the dose curve; as a rule, active = well fitted inhibition curve with a large enough effect; inconclusive = small, poorly fitted or top-dose-only effect; inactive = flat fitted curve, though single readings scatter. Peptide text beside a SMILES is read from it.

The compounds below were run against Ubiquitin carboxyl-terminal hydrolase 1 (Homo sapiens) (UniProt O94782) (assay: Inhibitors of USP1/UAF1: Pilot qHTS (AID 504865; also: nearly all actives have a fitted effect of over 35% in size; also: potency is read from the fitted curve at half-maximal effect;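 as to activity change, negative = inhibition: rhodamine fluorescence freed from ubiquitin-rhodamine substrate followed over time; top concentration of the series differs between compounds; % is scaled to controls: 0 for no effect and ±100 for the full control effect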)). Details: purified USP1/UAF1, Ub-rhodamine cleavage fluorescence; series mostly up to 114 µM; activity change, negative = inhibition: at the top concentration.
Ubiquitin carboxyl-terminal hydrolase 1 (Homo sapiens), sequence (O94782 whole entry, looked up): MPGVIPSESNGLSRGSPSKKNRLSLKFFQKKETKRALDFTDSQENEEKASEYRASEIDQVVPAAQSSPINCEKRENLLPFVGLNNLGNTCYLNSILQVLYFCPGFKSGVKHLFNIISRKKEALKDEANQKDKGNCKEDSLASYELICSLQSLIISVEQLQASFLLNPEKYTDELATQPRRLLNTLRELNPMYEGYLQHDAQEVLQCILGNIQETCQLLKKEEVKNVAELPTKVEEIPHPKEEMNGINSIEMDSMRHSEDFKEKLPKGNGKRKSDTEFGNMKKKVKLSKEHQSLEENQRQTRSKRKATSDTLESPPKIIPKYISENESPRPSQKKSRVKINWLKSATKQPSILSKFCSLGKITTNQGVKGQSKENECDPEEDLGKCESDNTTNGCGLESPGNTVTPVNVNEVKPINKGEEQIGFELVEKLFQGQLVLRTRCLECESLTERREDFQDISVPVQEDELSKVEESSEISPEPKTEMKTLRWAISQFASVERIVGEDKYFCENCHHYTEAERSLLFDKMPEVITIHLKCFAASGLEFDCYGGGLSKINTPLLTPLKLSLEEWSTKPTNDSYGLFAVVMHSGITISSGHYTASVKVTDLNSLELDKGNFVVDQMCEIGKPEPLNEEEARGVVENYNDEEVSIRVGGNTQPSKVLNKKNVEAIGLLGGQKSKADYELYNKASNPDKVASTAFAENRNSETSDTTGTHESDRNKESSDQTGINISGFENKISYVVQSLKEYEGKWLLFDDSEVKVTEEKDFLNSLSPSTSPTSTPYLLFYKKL
Procedure, shortened: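 Kinetic fluorescence assay: 1nM USP1/UAF1, 15 min compound preincubation, then 150nM Ub-Rho; 480/540 nm.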
With `CN(C)CCCOC1C(C(O)CO)OC2OC(C)(C)O[C@@H]21` (stereo partly drawn) the “activity change, negative = inhibition” value was -6.5% (inactive).
In the case of `CC[C@@]12CCCN3CCc4c(n(c5ccccc45)[C@](O)(C(=O)OC)C1)C32` (stereo partly drawn), the “activity change, negative = inhibition” value is reported as -7.77% (inactive).
For `NC(C(=O)O)[C@@H]1CC(Cl)=NO1` (stereo partly drawn), the “activity change, negative = inhibition” value was -11.7% (inactive).
`CN1CC(=O)N=C1N` was tested, and the “activity change, negative = inhibition” value was 3.43% (inactive).
For `OCC1OC([S-])[C@H](O)C(O)C1O.[Au+]` (stereo partly drawn), the “activity change, negative = inhibition” value was 28.9% (inactive).
`CC(C)C1CCC(C(=O)NC(Cc2ccccc2)C(=O)O)CC1` (stereo not drawn) was tested, and the “activity change, negative = inhibition” value was -7.97% (inactive).
For `CCC(CCC(C)C1CCC2C3CC=C4CC(O)CC[C@@]4(C)C3CC[C@@]12C)C(C)C` (stereo partly drawn), the “activity change, negative = inhibition” value was 0.763% (inactive).
For `C[C@]12CCC(=O)C=C1CCC1C2C(=O)C[C@]2(C)C1CC[C@]2(O)C(=O)CO` (stereo partly drawn), the “activity change, negative = inhibition” value was -6.62% (inactive).
`OCC1O[C@H](OC2C(CO)O[C@@](O)(CO)C2O)C(O)C(O)C1O` (stereo partly drawn) was tested, and the “activity change, negative = inhibition” value was -7.01% (inactive).
With `CC1(C)OC2CO[C@]3(COS(N)(=O)=O)OC(C)(C)OC3C2O1` (stereo partly drawn) the “activity change, negative = inhibition” value was 2.8% (inactive).
For `CC1(C)OC2CC(=O)OC[C@@]23C1CC(=O)[C@]1(C)C3CC[C@@]2(C)C(c3ccoc3)OC(=O)C3O[C@@]321` (stereo partly drawn), the “activity change, negative = inhibition” value was -5.7% (inactive).
With `CC1=C(CCC(=O)O)c2cc3nc(cc4[nH]c(cc5[nH]c(cc1n2)c(C)c5C(C)O)c(C)c4C(C)O)C(C)=C3CCC(=O)O` (stereo not drawn) the “activity change, negative = inhibition” value was -9.82% (inactive).
`CCOC(=O)C1=CC(OC(CC)CC)C(NC(C)=O)C(N)C1` (stereo not drawn) was tested, and the “activity change, negative = inhibition” value was -5.65% (inactive).
For `COC(=O)C(Cc1ccccc1)NC(=O)C(N)CC(=O)O` (stereo not drawn) (H-Asp-Phe-OMe; configuration not given here), the “activity change, negative = inhibition” value was -11% (inactive).
`C[C@]12C=CC(=O)C=C1CCC1C2C(O)C[C@]2(C)C1CC[C@]2(O)C(=O)CO` (stereo partly drawn) was tested, and the “activity change, negative = inhibition” value was -8.07% (inactive).
For `CC1(C)S[C@H]2C(NC(=O)[C@@H](N)c3ccc(O)cc3)C(=O)N2[C@@H]1C(=O)O` (stereo partly drawn), the “activity change, negative = inhibition” value was -7.33% (inactive).
`Cc1cc(O)c(C=O)c2c1C(=O)Oc1c(C)c(O)c3c(c1O2)C(O)OC3=O` (stereo not drawn) was tested, and the Potency was 39.8 µM (active).
`C[C@]1(c2ccccc2)OC(C(=O)O)=CC1=O` was tested, and the “activity change, negative = inhibition” value was -8.42% (inactive).
`CC(=O)N[C@H](CC(C)C)C(=O)O` was tested, and the “activity change, negative = inhibition” value was -1.52% (inactive).
In the case of `COc1c(O)cc(O)cc1O`, the “activity change, negative = inhibition” value is reported as -0.971% (inactive).
In the case of `COc1ccc2cc(C(C)CO)ccc2c1` (stereo not drawn), the “activity change, negative = inhibition” value is reported as -6.3% (inactive).
In the case of `CC1CCC(C(C)C)C(=O)C1` (stereo not drawn), the “activity change, negative = inhibition” value is reported as -6.78% (inactive).
For `CNC1CC(N)[C@H](O)[C@@H](O[C@@H]2OC(CO)C3OC4(OC(C(N)CO)C(O)C(O)C4O)O[C@@H]3[C@H]2O)C1O` (stereo partly drawn), the “activity change, negative = inhibition” value was 4.75% (inactive).
In the case of `CCCC(=O)O[C@]1(C(=O)CO)CCC2[C@@H]3CCC4=CC(=O)CC[C@]4(C)C3C(O)C[C@]21C` (stereo partly drawn), the “activity change, negative = inhibition” value is reported as -12.2% (inactive).
In the case of `CC(=O)N[C@@H]1C(O)OC(CO)C(O)C1O` (stereo partly drawn), the “activity change, negative = inhibition” value is reported as 1.06% (inactive).
With `O=C1OC(CO)C(O)C(O)C1O` (stereo not drawn) the “activity change, negative = inhibition” value was -3.66% (inactive).
For `CNC1C(OC2C(O[C@@H]3C(O)C(O)[C@@H](N=C(N)N)C(O)C3N=C(N)N)OC(C)[C@@]2(O)CO)OC(CO)C(O)C1O` (stereo partly drawn), the “activity change, negative = inhibition” value was -3.34% (inactive).
With `Nc1nc2ncc(CNc3ccc(C(=O)NC(CCC(=O)O)C(=O)O)cc3)nc2c(=O)[nH]1` (stereo not drawn) the Potency was “inactive”.

Each compound was assayed against Luciferin 4-monooxygenase (Photinus pyralis) (UniProt P08659) (assay: Biochemical firefly luciferase enzyme assay for NPC (AID 624030;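 also: purified P. pyralis luciferase at 10 nM with luciferin and ATP substrate; 0% = DMSO and -100% = full luciferase inhibition by PTC124 control; nearly all actives have a fitted effect of over 70% in size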)). Details: purified P. pyralis luciferase, luminescence, 5 min; series mostly up to 24.9 µM; activity change, negative = inhibition: at the top concentration.
Luciferin 4-monooxygenase (Photinus pyralis), sequence (P08659 whole entry, looked up): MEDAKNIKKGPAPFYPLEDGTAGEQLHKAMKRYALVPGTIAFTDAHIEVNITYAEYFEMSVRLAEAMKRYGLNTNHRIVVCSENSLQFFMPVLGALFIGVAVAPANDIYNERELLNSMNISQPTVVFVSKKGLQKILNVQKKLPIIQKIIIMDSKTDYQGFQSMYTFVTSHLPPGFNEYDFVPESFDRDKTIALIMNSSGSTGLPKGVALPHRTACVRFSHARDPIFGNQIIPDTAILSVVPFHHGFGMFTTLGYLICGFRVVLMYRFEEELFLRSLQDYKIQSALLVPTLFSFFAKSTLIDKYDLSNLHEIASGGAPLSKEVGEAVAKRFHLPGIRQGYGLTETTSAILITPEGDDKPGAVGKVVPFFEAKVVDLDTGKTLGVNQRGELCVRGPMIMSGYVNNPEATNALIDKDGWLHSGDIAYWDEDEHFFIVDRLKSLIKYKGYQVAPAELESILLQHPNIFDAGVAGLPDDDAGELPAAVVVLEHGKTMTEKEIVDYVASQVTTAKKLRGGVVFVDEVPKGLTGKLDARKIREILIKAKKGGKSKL
Procedure, shortened: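 Purified P. pyralis luciferase at 10 nM in 50 mM Tris Acetate (final), luminescence read within 5 minutes of enzyme addition to compounds. Activity normalised to PTC124 versus DMSO; concentration-response curves classed by r2, magnitude and activity.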
For `CN(C)CCCOC1C(C(O)CO)OC2OC(C)(C)O[C@@H]21` (stereo partly drawn), the “activity change, negative = inhibition” value was -8.31% [at 58.6 µM] (inactive).
For `CCC(C)C(=O)OC1CCC=C2C=CC(C)C(CCC3CC(O)CC(=O)O3)[C@@H]21` (stereo partly drawn), the “activity change, negative = inhibition” value was -0.601% [at 58.6 µM] (inactive).
With `CC(=O)OC1CCC2C3CCc4cc(O)ccc4C3CCC12C` (stereo not drawn) the “activity change, negative = inhibition” value was 2.27% [at 58.6 µM] (inactive).
In the case of `CC[C@@]12CCCN3CCc4c(n(c5ccccc45)[C@](O)(C(=O)OC)C1)C32` (stereo partly drawn), the “activity change, negative = inhibition” value is reported as 2.24% [at 58.6 µM] (inactive).
For `NC(C(=O)O)[C@@H]1CC(Cl)=NO1` (stereo partly drawn), the “activity change, negative = inhibition” value was 8.46% [at 58.6 µM] (inactive).
With `CN1CC(=O)N=C1N` the “activity change, negative = inhibition” value was 2.56% [at 58.6 µM] (inactive).
For `OCC1OC([S-])[C@H](O)C(O)C1O.[Au+]` (stereo partly drawn), the “activity change, negative = inhibition” value was -16.2% [at 58.6 µM] (inactive).
With `CC(C)C1CCC(C(=O)NC(Cc2ccccc2)C(=O)O)CC1` (stereo not drawn) the “activity change, negative = inhibition” value was -18.5% [at 58.6 µM] (inactive).
With `CCC(CCC(C)C1CCC2C3CC=C4CC(O)CC[C@@]4(C)C3CC[C@@]12C)C(C)C` (stereo partly drawn) the “activity change, negative = inhibition” value was 1.71% [at 58.6 µM] (inactive).
`C[C@]12CCC(=O)C=C1CCC1C2C(=O)C[C@]2(C)C1CC[C@]2(O)C(=O)CO` (stereo partly drawn) was tested, and the “activity change, negative = inhibition” value was -0.937% [at 58.6 µM] (inactive).
With `OCC1O[C@H](OC2C(CO)O[C@@](O)(CO)C2O)C(O)C(O)C1O` (stereo partly drawn) the “activity change, negative = inhibition” value was 3.32% [at 58.6 µM] (inactive).
For `CC1(C)OC2CO[C@]3(COS(N)(=O)=O)OC(C)(C)OC3C2O1` (stereo partly drawn), the “activity change, negative = inhibition” value was 1.34% [at 58.6 µM] (inactive).
`CC1(C)OC2CC(=O)OC[C@@]23C1CC(=O)[C@]1(C)C3CC[C@@]2(C)C(c3ccoc3)OC(=O)C3O[C@@]321` (stereo partly drawn) was tested, and the “activity change, negative = inhibition” value was 2.01% [at 58.6 µM] (inactive).
In the case of `CCOC(=O)C1=CC(OC(CC)CC)C(NC(C)=O)C(N)C1` (stereo not drawn), the “activity change, negative = inhibition” value is reported as 5.88% [at 58.6 µM] (inactive).
In the case of `COC1C=CO[C@@]2(C)Oc3c(C)c(O)c4c(O)c(c5c(nc6cc(C)ccn65)c4c3C2=O)NC(=O)/C(C)=C\C=CC(C)C(O)[C@@H](C)C(O)C(C)[C@@H](OC(C)=O)C1C` (stereo partly drawn), the “activity change, negative = inhibition” value is reported as -11.8% [at 58.6 µM] (inactive).
In the case of `COC(=O)C(Cc1ccccc1)NC(=O)C(N)CC(=O)O` (stereo not drawn) (H-Asp-Phe-OMe; configuration not given here), the “activity change, negative = inhibition” value is reported as -0.544% [at 58.6 µM] (inactive).
In the case of `C[C@]12C=CC(=O)C=C1CCC1C2C(O)C[C@]2(C)C1CC[C@]2(O)C(=O)CO` (stereo partly drawn), the “activity change, negative = inhibition” value is reported as 0.838% [at 58.6 µM] (inactive).
`CC1(C)S[C@H]2C(NC(=O)[C@@H](N)c3ccc(O)cc3)C(=O)N2[C@@H]1C(=O)O` (stereo partly drawn) was tested, and the “activity change, negative = inhibition” value was -9.68% [at 58.6 µM] (inactive).
For `CC(C)=CCC[C@](C)(O)C1CC=C(C)CC1` (stereo partly drawn), the “activity change, negative = inhibition” value was 0.0207% [at 58.6 µM] (inactive).
`C[C@]1(c2ccccc2)OC(C(=O)O)=CC1=O` was tested, and the “activity change, negative = inhibition” value was 0.798% [at 58.6 µM] (inactive).
For `CC(=O)N[C@H](CC(C)C)C(=O)O`, the “activity change, negative = inhibition” value was 3.35% [at 58.6 µM] (inactive).
With `COc1ccc2cc(C(C)CO)ccc2c1` (stereo not drawn) the “activity change, negative = inhibition” value was -16.4% [at 58.6 µM] (inactive).
With `CNC1CC(N)[C@H](O)[C@@H](O[C@@H]2OC(CO)C3OC4(OC(C(N)CO)C(O)C(O)C4O)O[C@@H]3[C@H]2O)C1O` (stereo partly drawn) the “activity change, negative = inhibition” value was 0.0872% [at 58.6 µM] (inactive).
`CCCC(=O)O[C@]1(C(=O)CO)CCC2[C@@H]3CCC4=CC(=O)CC[C@]4(C)C3C(O)C[C@]21C` (stereo partly drawn) was tested, and the “activity change, negative = inhibition” value was 1.24% [at 58.6 µM] (inactive).
For `CC(=O)[C@]1(O)CCC2C3C=C(Cl)C4=CC(=O)C5CC5[C@@]4(C)C3CC[C@]21C` (stereo partly drawn), the “activity change, negative = inhibition” value was 1.13% [at 58.6 µM] (inactive).
`C/C1=C2N=C(/C=C3N=C(/C(C)=C4\[N-]C(C)(C5N=C1C(C)(CCC(=O)NCC(C)OP(=O)([O-])O[C@H]1C(O)C(n6cnc7cc(C)c(C)cc76)O[C@@H]1CO)C5CC(N)=O)C(C)(CC(N)=O)C4CCC(N)=O)C(C)(CC(N)=O)C\3CCC(N)=O)C(C)(C)C/2CCC(N)=O.[CH2-]C1OC(n2cnc3c(N)ncnc32)C(O)C1O.[Co]` (stereo partly drawn) was tested, and the “activity change, negative = inhibition” value was -11.7% [at 58.6 µM] (inactive).
In the case of `O=C1OC(CO)C(O)C(O)C1O` (stereo not drawn), the “activity change, negative = inhibition” value is reported as -0.604% [at 58.6 µM] (inactive).
For `CNC1C(OC2C(O[C@@H]3C(O)C(O)[C@@H](N=C(N)N)C(O)C3N=C(N)N)OC(C)[C@@]2(O)CO)OC(CO)C(O)C1O` (stereo partly drawn), the “activity change, negative = inhibition” value was 1.81% [at 58.6 µM] (inactive).
In the case of `COc1cc(C2c3cc4c(cc3C(O[C@@H]3OC5COC(c6cccs6)OC5C(O)C3O)C3COC(=O)C23)OCO4)cc(OC)c1O` (stereo partly drawn), the “activity change, negative = inhibition” value is reported as 14.2% [at 58.6 µM] (inactive).
For `Nc1nc2ncc(CNc3ccc(C(=O)NC(CCC(=O)O)C(=O)O)cc3)nc2c(=O)[nH]1` (stereo not drawn), the “activity change, negative = inhibition” value was -7.39% [at 58.6 µM] (inactive).
